In all, about 9,900 sequences were measured (“r (bound/input frequency ratio)”: median about 0.7, highest 2% from about 6.5 on). The full list was thinned out, with the highest values kept by preference.

B1: ENSMUSG00000034801.232|Sos2|152:160 (ssRNA)
RNA: GGGAGUUCUACAGUCCGACGAUCGCUUCGAUAUCCGCAUGCUAUAACUGUCUUUAAUCUCGUGUUAACUGAAAUUUUUGAAAAGUUUUUCCAGAUUAGUAAUAUUUAAACAGAAAAUACUUUAAAAAGCUUUAUUAAAUUUUUUAAUCAGGAUAAAGCUUUGCCAUUUGGAUACUAUCAUUCAAAGUGAUCAAGCAUACAUACUUAUGCUGAUAGUGCAGUAGCAGCCAUUGUAAAGUAGCCAAAAGCCACGUUGUUUAUCUACUGGUCUGUGGCCUUUUACUGUGCUUUGUAUCAGAGUUCUCUCUUGCGGUCGCACUAGUGUGGAAUUCUCGGGUGUCAAGG
B2: ENSMUSG00000031028.95|Tub (ssRNA)
RNA: GGGAGUUCUACAGUCCGACGAUCGCUUCGAUAUCCGCAUGCUAGGUGGUCAGCAGAAAGCACUCCCACUUCAAAAGGGCCCAUUAGGCCCAAAGGGGGUUAGGAGUGGUAGGGAUAGGUGCGUGGCAGGUCCCUGCUAGGAUUGCAGGGGCCUGGCCAUGUGUAUUAGCUGGAGGCUUAGAAUGCUAGCUCAUUUGUUGCUACAGAUUUGCCCAGUGCUUGCACACGUAAGAACCCAGCUCUCAAGGCCAAAUAUCUGAGUGGAUGGGGAUGAUAGGAGUCAUCCAGUAGACUCCCUACAUCACUCUUGCGGUCGCACUAGUGUGGAAUUCUCGGGUGUCAAGG
B3: ENSMUSG00000029028.207|Lrrc47 (ssRNA)
RNA: GGGAGUUCUACAGUCCGACGAUCGCUUCGAUAUCCGCAUGCUAGUCCUAAGGACCCAGCAGCUGCACAGAGGACUUGGUGGCCCCGUGCCUUGCCAUCUGGCUGAGAAGAGAACCAGACCCUCAGCCUUCCCCCUCGACACCUUCUCGUUGGUGACCUCUGACCUUAAAGGACCAUUUCUACCUUCUGUAAAAGAACACCUGUUUGGGGUUGCGUGCGGCUUUCAUCCUAAGGCCGUGCGAGAGCCGUUAGCUGUCAGAACUAGUGAAGCUCCAGGCUCCUCGUGGCAGACCCUGGACAACGCCUCUUGCGGUCGCACUAGUGUGGAAUUCUCGGGUGUCAAGG
B4: ENSMUSG00000022095.258|Fam160b2 (ssRNA)
RNA: GGGAGUUCUACAGUCCGACGAUCGCUUCGAUAUCCGCAUGCUAGUGAGAGAGAGAGCGAGCUAUGAAUGAAUGUGAGUGUGUGUGUGUGUGUGUGUGUGUGAGAGAGAGAGAGAGAGAGCGAGCUAUGAAUGAAUGUGAGUGUGUGUGUGUGUGUGUGUGAGAGAGAGAGAGAGAGAGAGAGAGCUGUGAGUACACAUGGGUGCUGGUGUGGGACAGGAGCAGAUCUUGGUGGAGUGGGUCUACACUUGAGAUUUGUACUCGUUUGAGAGGCUGGGCAAUACUCAAUGCACUUUGGCAUUUGCCUCUUGCGGUCGCACUAGUGUGGAAUUCUCGGGUGUCAAGG
B5: ENSMUSG00000022095.260|Fam160b2 (ssRNA)
RNA: GGGAGUUCUACAGUCCGACGAUCGCUUCGAUAUCCGCAUGCUAGCGAGCUAUGAAUGAAUGUGAGUGUGUGUGUGUGUGUGUGUGUGUGAGAGAGAGAGAGAGAGAGCGAGCUAUGAAUGAAUGUGAGUGUGUGUGUGUGUGUGUGUGAGAGAGAGAGAGAGAGAGAGAGAGCUGUGAGUACACAUGGGUGCUGGUGUGGGACAGGAGCAGAUCUUGGUGGAGUGGGUCUACACUUGAGAUUUGUACUCGUUUGAGAGGCUGGGCAAUACUCAAUGCACUUUGGCAUUUGCAUGGUGUCUUCACUCUUGCGGUCGCACUAGUGUGGAAUUCUCGGGUGUCAAGG
B6: ENSMUSG00000022095.265|Fam160b2 (ssRNA)
RNA: GGGAGUUCUACAGUCCGACGAUCGCUUCGAUAUCCGCAUGCUAUGUGUGUGUGUGUGUGAGAGAGAGAGAGAGAGAGCGAGCUAUGAAUGAAUGUGAGUGUGUGUGUGUGUGUGUGUGAGAGAGAGAGAGAGAGAGAGAGAGCUGUGAGUACACAUGGGUGCUGGUGUGGGACAGGAGCAGAUCUUGGUGGAGUGGGUCUACACUUGAGAUUUGUACUCGUUUGAGAGGCUGGGCAAUACUCAAUGCACUUUGGCAUUUGCAUGGUGUCUUCACAACAGCACAGCAAUAAACAUUGUGAUUGUCUCUUGCGGUCGCACUAGUGUGGAAUUCUCGGGUGUCAAGG
B7: ENSMUSG00000022095.265|Fam160b2|1:16;55:75;122:126 (ssRNA)
RNA: GGGAGUUCUACAGUCCGACGAUCGCUUCGAUAUCCGCAUGCUAACACACACACACACACAGAGAGAGAGAGAGAGAGCGAGCUAUGAAUGAAUGUGACACACACACACACACACACACAGAGAGAGAGAGAGAGAGAGAGAGCUGUGAGUACACAUGGGUGCUGCACACGGACAGGAGCAGAUCUUGGUGGAGUGGGUCUACACUUGAGAUUUGUACUCGUUUGAGAGGCUGGGCAAUACUCAAUGCACUUUGGCAUUUGCAUGGUGUCUUCACAACAGCACAGCAAUAAACAUUGUGAUUGUCUCUUGCGGUCGCACUAGUGUGGAAUUCUCGGGUGUCAAGG

Chain of TDP-43 (Q13148 whole entry): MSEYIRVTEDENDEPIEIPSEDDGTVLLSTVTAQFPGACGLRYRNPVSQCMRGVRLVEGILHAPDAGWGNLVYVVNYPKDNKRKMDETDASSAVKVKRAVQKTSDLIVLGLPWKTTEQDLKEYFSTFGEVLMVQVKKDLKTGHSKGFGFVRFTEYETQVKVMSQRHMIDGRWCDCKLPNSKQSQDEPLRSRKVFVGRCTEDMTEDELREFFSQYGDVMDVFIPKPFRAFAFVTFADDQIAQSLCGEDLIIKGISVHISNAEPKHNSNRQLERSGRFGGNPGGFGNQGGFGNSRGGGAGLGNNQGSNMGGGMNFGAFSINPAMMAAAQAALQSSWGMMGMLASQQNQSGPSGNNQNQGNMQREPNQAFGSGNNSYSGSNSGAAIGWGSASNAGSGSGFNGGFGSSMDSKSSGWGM

The target of this experiment is TDP-43 (Homo sapiens, UniProt Q13148 1-414). The experiment in a line: RNA Bind-n-Seq with designed 260-mer pool; 25 mM Tris-HCl, 150 mM KCl, 3 mM MgCl2, BSA (printed 500 mg/mL), 20 units/mL SUPERase IN; pH not stated; 500 nM RNA pool, 1 h, 4 C; TDP-43 5, 50, 500 nM; high values mean tight binding. Conditions: protein: recombinant; tags: SBP (GST cleaved off with PreScission; pGEX-GST-SBP). An outline of the steps:
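Duplicate measurements used two independent batches of recombinant SBP-tagged TDP-43, which was captured on streptavidin beads at 5, 50 or 500 nM. The beads were incubated with 500 nM of an in vitro-transcribed 260-nt 3′ UTR oligo pool for 1 h at 4 °C in 25 mM Tris-HCl, 150 mM KCl, 3 mM MgCl2, BSA and SUPERase IN. After washing, biotin elution, reverse transcription, PCR amplification and sequencing, binding was expressed as R: each oligo's normalized read abundance in the bound sample over its abundance in input.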
Take B1: the binding signal is 0.0144 R (bound/input frequency ratio).

In the case of B2, the binding signal is 1.54 R (bound/input frequency ratio).

In the case of B3, the binding signal was 0.453 R (bound/input frequency ratio).

On to B4, for which the binding signal is 4.34 R (bound/input frequency ratio).

With B5, the binding signal is 7.36 R (bound/input frequency ratio).

For B6, the binding signal is 4.76 R (bound/input frequency ratio).

Regarding B7, the binding signal is 5.93 R (bound/input frequency ratio).

The record behind these values is paper PMC12864922, “TDP-43 directly inhibits mRNA accumulation in neurites through modulation of mRNA stability”.
